Source: PubChem BioAssay (Tox21)
“And” between values parts separate entries of the source, which are not always exact repeats. Equal entries are not always repeated. Results filed as inconclusive are left out. The source made the active and inactive calls. Calls follow the shape of the dose curve; as a rule, active = well fitted inhibition curve with a large enough effect in the repeat runs; inconclusive = weak or mixed curves; inactive = no such curve, though single readings can be large or run the other way.
% is scaled to controls: 0 for no effect and ±100 for the full control effect; potency is read from the fitted curve at half-maximal effect.
Also: nearly all actives have a fitted effect of over 50% in size.

Each compound was assayed against Cytochrome P450 2C9 (Homo sapiens) (UniProt P11712) (assay: Cytochrome P450 Family 2 Subfamily C Member 9 (CYP2C9) small molecule antagonists: luciferase reporter qHTS assay (AID 1671198)). Conditions: P450-Glo CYP2C9 enzyme assay, luciferin luminescence; series mostly up to 53 µM; activity change, negative = inhibition: at the top concentration.
Chain of Cytochrome P450 2C9 (Homo sapiens) (P11712 whole entry, looked up): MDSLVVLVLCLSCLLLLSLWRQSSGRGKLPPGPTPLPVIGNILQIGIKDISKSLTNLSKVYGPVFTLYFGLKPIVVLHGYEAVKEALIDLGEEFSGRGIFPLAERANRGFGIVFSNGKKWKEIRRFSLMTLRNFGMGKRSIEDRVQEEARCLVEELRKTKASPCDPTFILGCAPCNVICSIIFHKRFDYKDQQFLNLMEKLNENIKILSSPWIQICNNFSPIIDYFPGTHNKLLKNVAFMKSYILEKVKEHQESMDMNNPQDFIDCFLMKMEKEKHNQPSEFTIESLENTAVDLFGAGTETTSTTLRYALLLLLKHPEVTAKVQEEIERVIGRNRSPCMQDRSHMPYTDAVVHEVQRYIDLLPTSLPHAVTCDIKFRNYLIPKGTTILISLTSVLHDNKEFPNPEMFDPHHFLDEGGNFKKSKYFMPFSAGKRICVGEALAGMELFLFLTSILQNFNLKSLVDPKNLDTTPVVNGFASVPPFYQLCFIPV
Method in brief: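 CYP2C9 activity was measured with a P450-Glo proluciferin substrate. Enzyme–substrate mix was held with compound for 10 min at room temperature, then NADPH regeneration solution was added for 1 h at 37C. Luciferin product was read as luminescence.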
`CCCCN1C(=O)[C@@H]([C@H](O)C2CCCCC2)NC(=O)C12CCN(Cc1ccc(Oc3ccc(C(=O)O)cc3)cc1)CC2` was tested, and the “activity change, negative = inhibition” value was -21.9% [at 115 µM] (inactive). For `Nc1nc2ccccc2n1Cc1ccc(F)cc1`, the “activity change, negative = inhibition” value was -14.3% (inactive). `C[C@H]1[C@H]2CC[C@H]3[C@@H]4CC=C5C[C@@H](N(C)C)CC[C@]5(C)[C@H]4CC[C@]23CN1C` was tested, and the “activity change, negative = inhibition” value was -1.48% (inactive). `CC(C)=CCOc1ccc(/C=C/C(=O)c2ccc(OCC=C(C)C)cc2OCC(=O)O)cc1` was tested, and the Potency was 15.5 µM (active). For `COC(=O)C1=C(C)NC(C)=C(C(=O)OCCc2ccc(N3CCN(C(c4ccccc4)c4ccccc4)CC3)cc2)C1c1cccc([N+](=O)[O-])c1` (configuration not stated), the Potency was 0.436 µM (active). With `CCCCCCCCCCCCCCCC[N+](C)(C)CCN(Cc1ccc(OC)cc1)c1ncccn1` the Potency was 30.9 µM (active). For `Clc1ccc(C(Cn2ccnc2)OCc2ccc(Sc3ccccc3)cc2)c(Cl)c1` (configuration not stated), the Potency was 2.75 µM (active). In the case of `C/C(=C(/OCCOc1ccc(Cl)cc1)c1ccc(Cl)cc1Cl)n1ccnc1`, the Potency is reported as 0.871 µM (active). In the case of `CCOC(=O)/C=C(C)/C=C/C=C(C)/C=C/c1c(C)cc(OC)c(C)c1C`, the Potency is reported as 6.17 µM (active). `O=C(Oc1ccccc1)c1ccccc1C(=O)Oc1ccccc1` was tested, and the Potency was 12.6 µM (active). In the case of `[Cl][Bi]([Cl])([c]1ccccc1)([c]1ccccc1)[c]1ccccc1`, the Potency is reported as 1.12 µM (active). For `NNC(=O)c1cccc(C(=O)NN)c1`, the Potency was 35.6 µM (active). `N#CSc1ccc(N)c([N+](=O)[O-])c1` was tested, and the Potency was 40.2 µM (active). For `COc1ccc(CN2CCN(C(c3ccc(F)cc3)c3ccc(F)cc3)CC2)c(OC)c1OC`, the Potency was 11 µM (active). `NC(=O)C1(N2CCCCC2)CCN(CCCN2c3ccccc3CCc3ccc(Cl)cc32)CC1` was tested, and the Potency was 7.76 µM (active). `Cc1[nH]nc2c1N=C(c1ccccc1Cl)c1cc([N+](=O)[O-])ccc1N2` was tested, and the Potency was 15.9 µM (active). With `CN(C)CCCOC1(Cc2ccccc2)CCCCCC1` the “activity change, negative = inhibition” value was -3.3% (inactive). With `CCN(C(=O)c1cc(C)cc(OC[C@H](C)Nc2ccncc2)c1)C(C)C` the Potency was 7.02 µM (active). For `CC(C)(C)NC(=O)[C@@H]1C[C@@H]2CCCC[C@@H]2CN1C[C@@H](O)[C@H](Cc1ccccc1)NC(=O)[C@H](CC(N)=O)NC(=O)c1ccc2ccccc2n1`, the Potency was 40.4 µM (active). In the case of `C[n+]1ccn(Cc2ccccc2)c1`, the “activity change, negative = inhibition” value is reported as 6.05% [at 115 µM] (inactive). `CCN(C(=O)N(CC)c1ccccc1)c1ccccc1` was tested, and the Potency was 7.1 µM (active). With `O=C1C=CC(=O)N1` the “activity change, negative = inhibition” value was 0.298% [at 115 µM] (inactive). In the case of `CCCCN(CCCC)c1ccc(C(=O)c2ccccc2C(=O)O)c(O)c1`, the Potency is reported as 6.39 µM (active). In the case of `COc1cccc2c1C(=O)c1c(O)c3c(c(O)c1C2=O)C[C@@](O)(C(=O)CO)C[C@@H]3O[C@H]1C[C@H](N)[C@H](O[C@@H]2CCCCO2)[C@H](C)O1`, the Potency is reported as 15.5 µM (active). With `Cc1c(C)c2c(c(C)c1O)CCC(C)(COc1ccc(CC3SC(=O)NC3=O)cc1)O2` (configuration not stated) the Potency was 5.03 µM (active) and 4.9 µM (active). With `CC(C)OC(=O)c1cc2c(OCC(O)CNC(C)(C)C)cccc2[nH]1` (configuration not stated) the “activity change, negative = inhibition” value was -19.1% (inactive). In the case of `COc1cc(-c2ccc(N=C=O)c(OC)c2)ccc1N=C=O`, the “activity change, negative = inhibition” value is reported as -18.7% (inactive). With `O=C1c2ccccc2Cc2ccccc21` the Potency was 16 µM (active). For `CCCCC(CC)COC(=O)c1ccccc1C(=O)O` (configuration not stated), the Potency was 5.91 µM (active). In the case of `N/C(=N\N=C\c1ccc(Cl)cc1)N/N=C/c1ccc(Cl)cc1`, the Potency is reported as 13.8 µM (active). `COc1cc(-c2nc(NC(=O)c3cc4cc(C)cc(C)c4n3CC(=O)O)sc2CCC2CCCCC2)c(OC)cc1Cl` was tested, and the Potency was 51.7 µM (active). For `CSc1cnc(C)cn1`, the “activity change, negative = inhibition” value was -12.3% [at 300 µM] (inactive). With `NNc1nc(-c2ccccc2)cs1` the Potency was 9.19 µM (active). `CCCC1O[C@@H]2C[C@H]3[C@@H]4CCC5=CC(=O)C=C[C@]5(C)[C@H]4[C@@H](O)C[C@]3(C)[C@]2(C(=O)CO)O1` (some centres not stated) was tested, and the Potency was 39.9 µM (active) and 35.6 µM (active). `CCCCCOc1ccccc1/C(=C\SC)n1ccnc1` was tested, and the Potency was 5.49 µM (active).

Each compound was assayed against Cytochrome P450 1A2 (Homo sapiens) (UniProt P05177) (assay: Cytochrome P450 Family 1 Subfamily A Member 2 (CYP1A2) small molecule antagonists: luciferase reporter qHTS assay (AID 1671199)). Conditions: P450-Glo CYP1A2 enzyme, luciferin luminescence, 1 h; series mostly up to 53 µM; activity change, negative = inhibition: at the top concentration.
Chain of Cytochrome P450 1A2 (Homo sapiens) (P05177 whole entry, looked up): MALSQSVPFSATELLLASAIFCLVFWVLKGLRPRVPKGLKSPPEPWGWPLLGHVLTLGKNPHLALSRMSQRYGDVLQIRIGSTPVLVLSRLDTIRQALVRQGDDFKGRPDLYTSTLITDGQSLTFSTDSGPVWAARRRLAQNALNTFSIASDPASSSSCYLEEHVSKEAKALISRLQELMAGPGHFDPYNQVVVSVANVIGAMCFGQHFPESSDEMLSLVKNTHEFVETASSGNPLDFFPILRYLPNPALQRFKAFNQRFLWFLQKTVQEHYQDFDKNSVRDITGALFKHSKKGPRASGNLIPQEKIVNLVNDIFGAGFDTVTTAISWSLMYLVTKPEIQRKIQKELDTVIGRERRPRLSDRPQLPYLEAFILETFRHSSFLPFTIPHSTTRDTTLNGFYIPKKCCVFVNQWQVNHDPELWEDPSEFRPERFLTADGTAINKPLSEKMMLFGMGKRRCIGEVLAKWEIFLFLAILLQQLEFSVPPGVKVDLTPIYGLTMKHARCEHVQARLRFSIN
Method in brief: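 Room-temperature CYP1A2 reaction with proluciferin substrate: compounds added from DMSO, 10 min preincubation, NADPH regeneration for 1 h. Luciferin detection reagent then added; luminescence recorded as RLU.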
In the case of `CCCCN1C(=O)[C@@H]([C@H](O)C2CCCCC2)NC(=O)C12CCN(Cc1ccc(Oc3ccc(C(=O)O)cc3)cc1)CC2`, the “activity change, negative = inhibition” value is reported as -11.8% [at 115 µM] (inactive). With `Nc1nc2ccccc2n1Cc1ccc(F)cc1` the Potency was 24.5 µM (active). For `C[C@H]1[C@H]2CC[C@H]3[C@@H]4CC=C5C[C@@H](N(C)C)CC[C@]5(C)[C@H]4CC[C@]23CN1C`, the “activity change, negative = inhibition” value was 14.3% (inactive). For `CC(C)=CCOc1ccc(/C=C/C(=O)c2ccc(OCC=C(C)C)cc2OCC(=O)O)cc1`, the “activity change, negative = inhibition” value was 6.25% (inactive). `COC(=O)C1=C(C)NC(C)=C(C(=O)OCCc2ccc(N3CCN(C(c4ccccc4)c4ccccc4)CC3)cc2)C1c1cccc([N+](=O)[O-])c1` (configuration not stated) was tested, and the Potency was 14.4 µM (active). In the case of `CCCCCCCCCCCCCCCC[N+](C)(C)CCN(Cc1ccc(OC)cc1)c1ncccn1`, the “activity change, negative = inhibition” value is reported as -18.9% (inactive). With `Clc1ccc(C(Cn2ccnc2)OCc2ccc(Sc3ccccc3)cc2)c(Cl)c1` (configuration not stated) the Potency was 15.5 µM (active). `C/C(=C(/OCCOc1ccc(Cl)cc1)c1ccc(Cl)cc1Cl)n1ccnc1` was tested, and the Potency was 2.29 µM (active). `CCOC(=O)/C=C(C)/C=C/C=C(C)/C=C/c1c(C)cc(OC)c(C)c1C` was tested, and the Potency was 24.5 µM (active). For `O=C(Oc1ccccc1)c1ccccc1C(=O)Oc1ccccc1`, the Potency was 5.64 µM (active). For `[Cl][Bi]([Cl])([c]1ccccc1)([c]1ccccc1)[c]1ccccc1`, the Potency was 19.9 µM (active). For `NNC(=O)c1cccc(C(=O)NN)c1`, the Potency was 10 µM (active). `N#CSc1ccc(N)c([N+](=O)[O-])c1` was tested, and the Potency was 1.6 µM (active). `COc1ccc(CN2CCN(C(c3ccc(F)cc3)c3ccc(F)cc3)CC2)c(OC)c1OC` was tested, and the “activity change, negative = inhibition” value was -23.6% (inactive). With `NC(=O)C1(N2CCCCC2)CCN(CCCN2c3ccccc3CCc3ccc(Cl)cc32)CC1` the “activity change, negative = inhibition” value was -6.75% (inactive). `Cc1[nH]nc2c1N=C(c1ccccc1Cl)c1cc([N+](=O)[O-])ccc1N2` was tested, and the Potency was 63.3 µM (active). In the case of `CN(C)CCCOC1(Cc2ccccc2)CCCCCC1`, the “activity change, negative = inhibition” value is reported as -12.1% (inactive). `CCN(C(=O)c1cc(C)cc(OC[C@H](C)Nc2ccncc2)c1)C(C)C` was tested, and the “activity change, negative = inhibition” value was -17.2% (inactive). `C[n+]1ccn(Cc2ccccc2)c1` was tested, and the “activity change, negative = inhibition” value was -13.1% [at 115 µM] (inactive). In the case of `CCN(C(=O)N(CC)c1ccccc1)c1ccccc1`, the “activity change, negative = inhibition” value is reported as -11% [at 115 µM] (inactive). In the case of `O=C1C=CC(=O)N1`, the Potency is reported as 32.6 µM (active). For `COc1cccc2c1C(=O)c1c(O)c3c(c(O)c1C2=O)C[C@@](O)(C(=O)CO)C[C@@H]3O[C@H]1C[C@H](N)[C@H](O[C@@H]2CCCCO2)[C@H](C)O1`, the “activity change, negative = inhibition” value was -10.3% (inactive). With `Cc1c(C)c2c(c(C)c1O)CCC(C)(COc1ccc(CC3SC(=O)NC3=O)cc1)O2` (configuration not stated) the Potency was “inactive”. In the case of `CC(C)OC(=O)c1cc2c(OCC(O)CNC(C)(C)C)cccc2[nH]1` (configuration not stated), the “activity change, negative = inhibition” value is reported as -30% (inactive). In the case of `COc1cc(-c2ccc(N=C=O)c(OC)c2)ccc1N=C=O`, the “activity change, negative = inhibition” value is reported as -14.4% (inactive). For `O=C1c2ccccc2Cc2ccccc21`, the Potency was 0.452 µM (active). With `CCCCC(CC)COC(=O)c1ccccc1C(=O)O` (configuration not stated) the Potency was 54.2 µM (active). With `N/C(=N\N=C\c1ccc(Cl)cc1)N/N=C/c1ccc(Cl)cc1` the Potency was 3.63 µM (active). For `COc1cc(-c2nc(NC(=O)c3cc4cc(C)cc(C)c4n3CC(=O)O)sc2CCC2CCCCC2)c(OC)cc1Cl`, the “activity change, negative = inhibition” value was 33.9% [at 115 µM] (inactive). With `NNc1nc(-c2ccccc2)cs1` the Potency was 0.651 µM (active). With `CCCC1O[C@@H]2C[C@H]3[C@@H]4CCC5=CC(=O)C=C[C@]5(C)[C@H]4[C@@H](O)C[C@]3(C)[C@]2(C(=O)CO)O1` (some centres not stated) the Potency was “inactive”. In the case of `CCCCCOc1ccccc1/C(=C\SC)n1ccnc1`, the Potency is reported as 2.29 µM (active).
